# According to the supplement of paper PMC4466140:
# B1: unnamed (peptide)
# chain: RNNRPVPPPPPMRTT
# B2: unnamed (peptide)
# chain: PPPPPPPPPPPLPQS
# Biological target: AgAbp1
# Assay: SPOT peptide array binding signal intensity (averaged, normalized) (arbitrary units (background-subtracted, floor 0; scale differs between SH3 domains)); higher = stronger binding of the SH3 domain to the peptide
# In short: (§1)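 GST-fused SH3 domains, from four yeast species, were produced in E. coli BL21(DE3) and captured on glutathione Sepharose. Membranes of cellulose carrying synthetic 15-mer peptides, in which cysteines had been replaced by serines, were exposed to each domain at 10 μg/ml overnight at 4°C in TBS-based blocking buffer. After anti-GST antibody, an HRP anti-mouse secondary and luminol, spots were imaged and quantified using Genespotter. Binding signal is normalized and background-subtracted spot intensity, averaged over replicates, in arbitrary units that differ between domains.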
row,Binder,SPOT peptide array binding signal intensity
1,B1,9
2,B2,9

# Biological target: AgBbc1
# Assay: as above
# In short: as §1
row,Binder,SPOT peptide array binding signal intensity
1,B1,519
2,B2,0.5

# Biological target: AgBem1-D1
# Assay: as above
# In short: as §1
row,Binder,SPOT peptide array binding signal intensity
1,B1,129
2,B2,28

# Biological target: AgBzz1-D1
# Assay: as above
# In short: as §1
row,Binder,SPOT peptide array binding signal intensity
1,B1,232
2,B2,5

# Biological target: AgBzz1-D2
# Assay: as above
# In short: as §1
row,Binder,SPOT peptide array binding signal intensity
1,B1,117
2,B2,1

# Biological target: AgCyk3
# Assay: as above
# In short: as §1
row,Binder,SPOT peptide array binding signal intensity
1,B1,15
2,B2,2

# Biological target: AgFus1
# Assay: as above
# In short: as §1
row,Binder,SPOT peptide array binding signal intensity
1,B1,11
2,B2,≤ 0

# Biological target: AgHof1
# Assay: as above
# In short: as §1
row,Binder,SPOT peptide array binding signal intensity
1,B1,95.5
2,B2,228

# Biological target: AgHse1
# Assay: as above
# In short: as §1
row,Binder,SPOT peptide array binding signal intensity
1,B1,23
2,B2,≤ 0

# Biological target: AgLsb1
# Assay: as above
# In short: as §1
row,Binder,SPOT peptide array binding signal intensity
1,B1,27
2,B2,≤ 0

# Biological target: AgLsb4
# Assay: as above
# In short: as §1
row,Binder,SPOT peptide array binding signal intensity
1,B1,131
2,B2,≤ 0

# Biological target: AgMyo5
# Assay: as above
# In short: as §1
row,Binder,SPOT peptide array binding signal intensity
1,B1,72.2
2,B2,688

# Biological target: AgNbp2
# Assay: as above
# In short: as §1
row,Binder,SPOT peptide array binding signal intensity
1,B1,59.5
2,B2,2

# Biological target: AgRvs167
# Assay: as above
# In short: as §1
row,Binder,SPOT peptide array binding signal intensity
1,B1,76.8
2,B2,4.67

# Biological target: AgSho1
# Assay: as above
# In short: as §1
row,Binder,SPOT peptide array binding signal intensity
1,B1,5
2,B2,≤ 0

# Biological target: AgSla1-D1-D2
# Assay: as above
# In short: as §1
row,Binder,SPOT peptide array binding signal intensity
1,B1,6
2,B2,≤ 0

# Biological target: AgSla1-D3
# Assay: as above
# In short: as §1
row,Binder,SPOT peptide array binding signal intensity
1,B1,21.5
2,B2,0.5

# Biological target: CaAbp1-D1
# Assay: as above
# In short: as §1
row,Binder,SPOT peptide array binding signal intensity
1,B1,53.5
2,B2,4.5

# Biological target: CaAbp1-D2
# Assay: as above
# In short: as §1
row,Binder,SPOT peptide array binding signal intensity
1,B1,11
2,B2,3

# Biological target: CaBbc1
# Assay: as above
# In short: as §1
row,Binder,SPOT peptide array binding signal intensity
1,B1,724
2,B2,≤ 0

# Biological target: CaBem1-D1
# Assay: as above
# In short: as §1
row,Binder,SPOT peptide array binding signal intensity
1,B1,108
2,B2,≤ 0

# Biological target: CaBzz1-D1
# Assay: as above
# In short: as §1
row,Binder,SPOT peptide array binding signal intensity
1,B1,5240
2,B2,1610

# Biological target: CaBzz1-D2
# Assay: as above
# In short: as §1
row,Binder,SPOT peptide array binding signal intensity
1,B1,1310
2,B2,313

# Biological target: CaCyk3
# Assay: as above
# In short: as §1
row,Binder,SPOT peptide array binding signal intensity
1,B1,247
2,B2,≤ 0

# Biological target: CaFus1
# Assay: as above
# In short: as §1
row,Binder,SPOT peptide array binding signal intensity
1,B1,69
2,B2,8.5

# Biological target: CaHof1
# Assay: as above
# In short: as §1
row,Binder,SPOT peptide array binding signal intensity
1,B1,9.5
2,B2,0.75

# Biological target: CaHse1
# Assay: as above
# In short: as §1
row,Binder,SPOT peptide array binding signal intensity
1,B1,3
2,B2,11.2

# Biological target: CaLsb1
# Assay: as above
# In short: as §1
row,Binder,SPOT peptide array binding signal intensity
1,B1,2
2,B2,2.25

# Biological target: CaLsb4
# Assay: as above
# In short: as §1
row,Binder,SPOT peptide array binding signal intensity
1,B1,541
2,B2,16

# Biological target: CaMyo5
# Assay: as above
# In short: as §1
row,Binder,SPOT peptide array binding signal intensity
1,B1,34
2,B2,235

# Biological target: CaNbp2
# Assay: as above
# In short: as §1
row,Binder,SPOT peptide array binding signal intensity
1,B1,312
2,B2,34

# Biological target: CaRvs167
# Assay: as above
# In short: as §1
row,Binder,SPOT peptide array binding signal intensity
1,B1,392
2,B2,2.83

# Biological target: CaRvs167-3
# Assay: as above
# In short: as §1
row,Binder,SPOT peptide array binding signal intensity
1,B1,1
2,B2,≤ 0

# Biological target: CaSho1
# Assay: as above
# In short: as §1
row,Binder,SPOT peptide array binding signal intensity
1,B1,17
2,B2,≤ 0

# Biological target: CaSla1-D1-D2
# Assay: as above
# In short: as §1
row,Binder,SPOT peptide array binding signal intensity
1,B1,1140
2,B2,≤ 0

# Biological target: CaSla1-D3
# Assay: as above
# In short: as §1
row,Binder,SPOT peptide array binding signal intensity
1,B1,187
2,B2,1

# Biological target: ScAbp1
# Assay: as above
# In short: as §1
row,Binder,SPOT peptide array binding signal intensity
1,B1,10.5
2,B2,≤ 0

# Biological target: ScBbc1
# Assay: as above
# In short: as §1
row,Binder,SPOT peptide array binding signal intensity
1,B1,58
2,B2,1.25

# Biological target: ScBem1-D1
# Assay: as above
# In short: as §1
row,Binder,SPOT peptide array binding signal intensity
1,B1,4
2,B2,≤ 0

# Biological target: ScBzz1-D1
# Assay: as above
# In short: as §1
row,Binder,SPOT peptide array binding signal intensity
1,B1,453
2,B2,9

# Biological target: ScBzz1-D2
# Assay: as above
# In short: as §1
row,Binder,SPOT peptide array binding signal intensity
1,B1,113
2,B2,2

# Biological target: ScCyk3
# Assay: as above
# In short: as §1
row,Binder,SPOT peptide array binding signal intensity
1,B1,2.5
2,B2,≤ 0

# Biological target: ScFus1
# Assay: as above
# In short: as §1
row,Binder,SPOT peptide array binding signal intensity
1,B1,2.5
2,B2,1.5

# Biological target: ScHof1
# Assay: as above
# In short: as §1
row,Binder,SPOT peptide array binding signal intensity
1,B1,21
2,B2,20

# Biological target: ScHse1
# Assay: as above
# In short: as §1
row,Binder,SPOT peptide array binding signal intensity
1,B1,49.5
2,B2,≤ 0

# Biological target: ScLsb1
# Assay: as above
# In short: as §1
row,Binder,SPOT peptide array binding signal intensity
1,B1,27
2,B2,≤ 0

# Biological target: ScLsb2
# Assay: as above
# In short: as §1
row,Binder,SPOT peptide array binding signal intensity
1,B1,13.5
2,B2,≤ 0

# Biological target: ScLsb3
# Assay: as above
# In short: as §1
row,Binder,SPOT peptide array binding signal intensity
1,B1,1090
2,B2,42.5

# Biological target: ScLsb4
# Assay: as above
# In short: as §1
row,Binder,SPOT peptide array binding signal intensity
1,B1,500
2,B2,7

# Biological target: ScMyo3
# Assay: as above
# In short: as §1
row,Binder,SPOT peptide array binding signal intensity
1,B1,425
2,B2,1490

# Biological target: ScMyo5
# Assay: as above
# In short: as §1
row,Binder,SPOT peptide array binding signal intensity
1,B1,156
2,B2,1040

# Biological target: ScNbp2
# Assay: as above
# In short: as §1
row,Binder,SPOT peptide array binding signal intensity
1,B1,622
2,B2,≤ 0

# Biological target: ScPex13
# Assay: as above
# In short: as §1
row,Binder,SPOT peptide array binding signal intensity
1,B1,1210
2,B2,51.5

# Biological target: ScRvs167
# Assay: as above
# In short: as §1
row,Binder,SPOT peptide array binding signal intensity
1,B1,2320
2,B2,≤ 0

# Biological target: ScSho1
# Assay: as above
# In short: as §1
row,Binder,SPOT peptide array binding signal intensity
1,B1,99
2,B2,≤ 0

# Biological target: ScSla1-D1-D2
# Assay: as above
# In short: as §1
row,Binder,SPOT peptide array binding signal intensity
1,B1,1300
2,B2,≤ 0

# Biological target: ScSla1-D3
# Assay: as above
# In short: as §1
row,Binder,SPOT peptide array binding signal intensity
1,B1,56.5
2,B2,0.75

# Biological target: SpAbp1-D1
# Assay: as above
# In short: as §1
row,Binder,SPOT peptide array binding signal intensity
1,B1,15.5
2,B2,12.5

# Biological target: SpBbc1
# Assay: as above
# In short: as §1
row,Binder,SPOT peptide array binding signal intensity
1,B1,41
2,B2,0.5

# Biological target: SpBzz1-D1
# Assay: as above
# In short: as §1
row,Binder,SPOT peptide array binding signal intensity
1,B1,2280
2,B2,2670

# Biological target: SpBzz1-D2
# Assay: as above
# In short: as §1
row,Binder,SPOT peptide array binding signal intensity
1,B1,28.8

# Biological target: SpCyk3
# Assay: as above
# In short: as §1
row,Binder,SPOT peptide array binding signal intensity
1,B1,23

# Biological target: SpHof1
# Assay: as above
# In short: as §1
row,Binder,SPOT peptide array binding signal intensity
1,B1,22.8

# Biological target: SpHof1-2
# Assay: as above
# In short: as §1
row,Binder,SPOT peptide array binding signal intensity
1,B1,24.8

# Biological target: SpHof1-3
# Assay: as above
# In short: as §1
row,Binder,SPOT peptide array binding signal intensity
1,B1,98.2

# Biological target: SpHse1
# Assay: as above
# In short: as §1
row,Binder,SPOT peptide array binding signal intensity
1,B1,52

# Biological target: SpLsb1
# Assay: as above
# In short: as §1
row,Binder,SPOT peptide array binding signal intensity
1,B1,44.2

# Biological target: SpLsb4
# Assay: as above
# In short: as §1
row,Binder,SPOT peptide array binding signal intensity
1,B1,1450

# Biological target: SpMyo1
# Assay: as above
# In short: as §1
row,Binder,SPOT peptide array binding signal intensity
1,B1,662

# Biological target: SpNbp2
# Assay: as above
# In short: as §1
row,Binder,SPOT peptide array binding signal intensity
1,B1,8.5

# Biological target: SpPex13
# Assay: as above
# In short: as §1
row,Binder,SPOT peptide array binding signal intensity
1,B1,19.5

# Biological target: SpRvs167
# Assay: as above
# In short: as §1
row,Binder,SPOT peptide array binding signal intensity
1,B1,1030

# Biological target: SpSla1-D1-D2
# Assay: as above
# In short: as §1
row,Binder,SPOT peptide array binding signal intensity
1,B1,134

# Biological target: SpSla1-D3
# Assay: as above
# In short: as §1
row,Binder,SPOT peptide array binding signal intensity
1,B1,7
